Records with an inconclusive call do not appear. Values without a mark were called inactive. Active and inactive are the calls of the source. Calls follow the shape of the dose curve; as a rule, active = well fitted inhibition curve with a large enough effect; inconclusive = small, poorly fitted or top-dose-only effect; inactive = no such curve, though single readings can be large or run the other way.
Each compound was assayed against Coelenterazine h 2-monooxygenase (Renilla reniformis) (UniProt P27652) (assay: qHTS Assay for Inhibitors of Sea Pansy Luciferase from the GSK Published Protein Kinase Inhibitor Set). Settings: purified Renilla luciferase, luminescence; series mostly up to 57.5 µM; activity change, negative = inhibition: at the top concentration.
Coelenterazine h 2-monooxygenase (Renilla reniformis), sequence (P27652 whole entry, looked up): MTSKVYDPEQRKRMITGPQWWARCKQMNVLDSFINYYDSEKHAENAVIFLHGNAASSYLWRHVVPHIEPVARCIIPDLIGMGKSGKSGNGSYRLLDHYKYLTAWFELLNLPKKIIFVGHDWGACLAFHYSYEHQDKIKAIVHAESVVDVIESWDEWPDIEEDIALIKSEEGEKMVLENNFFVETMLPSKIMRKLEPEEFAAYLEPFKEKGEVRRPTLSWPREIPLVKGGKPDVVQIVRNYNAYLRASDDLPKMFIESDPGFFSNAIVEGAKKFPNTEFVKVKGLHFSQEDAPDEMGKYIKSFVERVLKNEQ
Description: FLuc (firefly luciferase) is the prototypical bioluminescent reporter gene from Photinus pyralis.[1] The enzyme catalyzes the oxidation luciferin via luciferin-AMP to produce light. FLuc is used in cell-based reporter gene-based assays for screening small molecule chemical libraries. However, small molecule luciferase inhibitors present in most large chemical libraries are often enriched in the output of high throughput screens using this reporter sometimes complicating interpretation and candidate selection.
RLuc is a bioluminescent reporter gene luciferase from Renilla reniformis, also known as the sea pansy. RLuc uses the luciferin substrate coelenterazine. RLuc is often used in combination with the nonhomologous luciferase FLuc (firefly luciferease) as a trasfection or pathway normalization control. Recently, non-homologous reporters have been described for high throughput screening 'coincidence' reporter gene strategies.
1. Fan F, Wood KV (2007) Bioluminescent assays for high-throughput screening. Assay Drug Dev Technol 5: 127-136.
2. Thorne N, Inglese J, Auld DS (2010) Illuminating insights into firefly luciferase and other bioluminescent reporters used in chemical biology. Chem Biol 17: 646-657.
3. […] Chem Biol 19: 1060-1072.
4. Michelini E, Cevenini L, Mezzanotte L, Coppa A, Roda A (2010) Cell-based assays: fuelling drug discovery. Anal Bioanal Chem 398: 227-238.
5. Cheng KC, Inglese J (2012) A coincidence reporter-gene system for high-throughput screening. Nat Methods 9: 937.
Biochemical renilla luciferase enzyme assay
NCGC Assay Protocol Summary:
Reagents: 50mM Tris acetate, pH 7.5; 100uM NaCl; 5uM Coelenterazine H (Promega #S2011); 0.01% Tween-20; 0.05% BSA; 1nM R. reniformis luciferase (Nanolight Technologies #314)
Control compounds used were a known renilla luciferase inhibitor BTS (Tocris Biosciences #1870) and DMSO.
Three microliters containing renilla luciferase substrate in buffer (final concentrations: 50mM Tris acetate, pH 7.5, 100uM NaCl, 0.01% Tween-20, 0.05% BSA, 5uM coelenterazine h) are dispensed into each well of a Greiner white, solid-bottom 1536-well format plate using a flying reagent dispenser (FRD). These assay plates were then treated with 23nL of compound or DMSO using a Kalypsys pin tool, which allows for delivery of a 7-point interplate titration of each compound to the assay plate (quantitative HTS), with final compound concentrations ranging from approximately 60uM to 300pM. One microliter of renilla luciferase in 50mM Tris-acetate buffer was then delivered by FRD to each well for a final enzyme concentration of 1nM. Luciferase activity was then measured using an Envision plate reader (PerkinElmer), with an average incubation time of 2 min.
Potency is read from the fitted curve at half-maximal effect.

Row | Structure (SMILES) | activity change, negative = inhibition [%] | Potency
1 | Fc1cccc(COc2ccc(Nc3ncnc4sc(-c5ccco5)cc34)cc2Cl)c1 | 45.2 | 
2 | Oc1[nH]c2ccccc2c1C=Nc1ccc(-n2cncn2)cc1 | 25.2 | 
3 | N#Cc1c(NC(=O)CN2CCOCC2)sc2c1CCCC2 | 10.2 | 
4 | CC1=C(C(=O)Nc2ccc3[nH]ncc3c2)C(c2ccc(F)cc2)N=C(c2ccc(C(F)(F)F)nc2)N1 (stereo not given) | 32.8 | 
5 | CCn1c(-c2nonc2N)nc2cncc(C(=O)NCCNC)c21 | 39.8 | 
6 | O=S1CCN(Cc2ccc(-c3ccc4ncnc(Nc5ccc(OCc6ccccc6)c(F)c5)c4c3)o2)CC1 | 27 | 
7 | Cc1c2ccc(N(C)c3ccnc(Nc4cccc(S(N)(=O)=O)c4)n3)cc2nn1C |  | 18.3 µM (active)
8 | Nc1nccc(-c2c(-c3ccc(F)cc3)ncn2CCCN2CCOCC2)n1 | 25.3 | 
9 | Fc1ccc(-c2c(-c3ccncc3)nc3n2CCS3)cc1 | -2.73 | 
10 | CCn1c(-c2nonc2N)nc2ccc(F)cc21 | 25.6 | 
11 | CC(=O)Nc1cccc(C#Cc2cncnc2Nc2ccc(OCc3cccc(F)c3)c(Cl)c2)n1 | 12.4 | 
12 | COC(=O)Nc1nc2ccc(S(=O)(=O)c3ccc(NC(=O)Nc4cc(C(F)(F)F)ccc4F)cc3)cc2[nH]1 | 16.9 | 
13 | COc1ccc(-c2cc(-c3cn[nH]c3-c3ccccn3)ccn2)cc1 | 29.3 | 
14 | c1ccc(-c2[nH]ncc2-c2ccnc(-c3ccc(OCCN4CCOCC4)cc3)c2)nc1 | 25.2 | 
15 | Fc1ccc(-c2ncn(C3CCNCC3)c2-c2ccnc(Oc3ccc4c(c3)OCO4)n2)cc1 | 13.2 | 
16 | COc1cccc(-n2nc(C)c3c(NN=C(C)c4ccncc4)ncnc32)c1 | 22.2 | 
17 | c1ccc(-c2nc3n(c2-c2ccc4c(c2)OCO4)CCC3)nc1 | 24.2 | 
18 | COc1cc2ncnc(Nc3ccc4c(cnn4Cc4ccccc4)c3)c2cc1OC | 9.63 | 
19 | CS(=O)(=O)CCNCc1nc(-c2ccc3ncnc(Nc4ccc(F)c(Cl)c4)c3c2)cs1 | 18.1 | 
20 | CS(=O)(=O)CCNCc1ccc(-c2ccc3ncnc(Nc4ccc(OCc5ccccc5)c(Cl)c4)c3c2)o1 | 19 | 

Row | Structure (SMILES) | activity change, negative = inhibition [%] | Potency
21 | CCN1CCC(CC(=O)Nc2n[nH]c3nnc(-c4cccc(F)c4F)cc23)CC1 | 4.99 | 
22 | Nc1nccc(-c2c(-c3ccc(F)cc3)ncn2C2CCNCC2)n1 |  | inactive
23 | O=C(Nc1n[nH]c2cc(-c3ccccc3)ccc12)C1CC1 | 34.2 | 
24 | O=C(OC1CNC(C#Cc2cc3ncnc(Nc4ccc(OCc5cccc(F)c5)c(Cl)c4)c3s2)C1)N1CCOCC1 (stereo not given) | 25.9 | 
25 | Clc1ccc(-c2nn3ncccc3c2-c2ccnc(Nc3ccccc3)n2)cc1 | 49.5 | 
26 | COc1cccc(-c2c[nH]c3c(NN=Cc4ccncc4)ncnc23)c1 | 39.2 | 
27 | NS(=O)(=O)c1ccc(N=Nc2c(O)[nH]c3cccc(CCc4ccncc4)c23)cc1 | 9.9 | 
28 | Fc1ccc(-c2ncn(C3CCNCC3)c2-c2ccnc(Oc3ccc(F)c(F)c3)n2)cc1 | 14.2 | 
29 | CN(c1ccc(NC(=O)Nc2c(Cl)cccc2Cl)cc1)c1ccnc(Nc2cccc(CS(C)(=O)=O)c2)n1 | 26.4 | 
30 | Fc1cccc(COc2ccc(Nc3ncnc4cc(-c5ccc[nH]5)sc34)cc2Cl)c1 | 9.53 | 
31 | NS(=O)(=O)c1ccc(N=Nc2c(O)[nH]c3ccc(C(=O)NCc4ccncc4)cc23)cc1 | 40.3 | 
32 | N#Cc1cccc(Nc2ncc(-c3ccccc3)o2)c1 | 33.1 | 
33 | O=C1NC(=O)C(c2ccccc2Cl)=C1Nc1cccc(O)c1 | 34.5 | 
34 | Nc1nccc(-c2c(-c3ccc(F)cc3)nn3cc(C(F)(F)F)ccc23)n1 | 15 | 
35 | COc1cc(C=NNc2ncnc3c2cnn3Cc2ccccc2)ccc1O | 45.1 | 
36 | CCn1c(-c2nonc2N)nc2cnc(Oc3cccc(NC(=O)c4ccc(N(C)C)cc4)c3)cc21 | 12.6 | 
37 | N#Cc1cccc(Nc2nccc(-c3cnn4ncccc34)n2)c1 | 17.2 | 
38 | Nc1nonc1-c1nc2cnccc2n1C1CCCCC1 | 48.6 | 
39 | Cc1ccc(-c2cc3c(NC(=O)C4CC4)ncnc3o2)cc1 | 6.69 | 
40 | CNC(=O)c1cncc(C=Cc2c(C)cccc2C)c1 | 11.8 | 

— PubChem BioAssay AID652015 (National Center for Advancing Translational Sciences (NCATS), 2013)
